Experimental findings from PubChem BioAssay AID435000 (NMMLSC, 2010) are described below.

The other results are listed elsewhere or left out. A number with no mark means an inactive call.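 How the source made its calls: active means fluorescence response below 15%; inactive means the rest.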

The test is described as follows: DHE quenching or ROS scavenging interference in aged yeast, artefact control for yeast caloric restriction mimetic project, S. cerevisiae BY4741, flow cytometry (AID 435000).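 Further: percent of the mean fluorescence averaged over all compound wells on the plate; lower means stronger quenching of DHE signal or ROS scavenging.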 The settings on record: at 10 µM, active compounds read low. On the technique in general: In flow cytometry, cells or beads pass a laser one at a time.

As to `CN1CCN(C(=S)SCC(=O)Nc2ccc(Cl)cc2C(=O)c2ccccc2)CC1`, the fluorescence response is 104%.

Regarding `C[C@]12CCC3C(CC[C@H]4C[C@@H](O)CC[C@]34C)C1C[C@@H](O)[C@H]2O` (some centres not stated), the fluorescence response is 99%.
